Several values for one entry are separate records, joined by “and”; a condition that tells them apart may be missing. Identical values can stand only once. Hit rate of the full screen: of about 5,500 compounds, about 2,000 (36%) were called active. About 18% were inconclusive and are not listed. Some of the results follow. Values without a mark were called inactive. Rule as the data show it: active = normalized growth mostly below about 0.91 (no sharp cut-off); inconclusive = no clear call, values can overlap the other calls; inactive = mostly above about 0.92.
Assay: chemical genetic growth profiling, strain panel (AID 1159580);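 also: tested at 20 µM; growth read once vehicle control cultures reached saturation at 30 °C; 1 = growth at the plate median or of vehicle wells; lower values mean less growth of the strain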
Settings: S. cerevisiae deletion strains, growth OD

## CC(NCCC(c1ccccc1)c1ccccc1)c1ccccc1 (configuration not stated)
Locus YAL013W, strain DEP1, hits give low values
  normalized growth: 0.925
Locus YAL021C, strain ccr4, hits give low values
  normalized growth: 0.592 (active)
Locus YAL026C, strain drs2, hits give low values
  normalized growth: 0.47 (active)
Locus YAL030W, strain snc1, hits give low values
  normalized growth: 0.992
Locus YBL061C, strain skt5, hits give low values
  normalized growth: 0.934
Locus YBR009C, strain hhf1, hits give low values
  normalized growth: 0.953
Locus YBR021W, strain FUR4, hits give low values
  normalized growth: 0.447 (active)
Locus YBR023C, strain chs3, hits give low values
  normalized growth: 0.799 (active)
Locus YBR171W, strain sec66, hits give low values
  normalized growth: 1
Locus YBR229C, strain ROT2, hits give low values
  normalized growth: 0.946
Locus YBR231C, strain swc5, hits give low values
  normalized growth: 0.944
Locus YBR279W, strain paf1, hits give low values
  normalized growth: 0.893 (active)
Locus YCL011C, strain gbp2, hits give low values
  normalized growth: 0.97
Locus YCL016C, strain dcc1, hits give low values
  normalized growth: 0.964
Locus YCL029C, strain bik1, hits give low values
  normalized growth: 0.975
Locus YCL061C, strain MRC1, hits give low values
  normalized growth: 1.02
Locus YCL069W, strain vba3, hits give low values
  normalized growth: 1.01
Locus YCR088W, strain abp1, hits give low values
  normalized growth: 1.02
Locus YDL005C, strain med2, hits give low values
  normalized growth: 1.03
Locus YDL035C, strain GPR1, hits give low values
  normalized growth: 0.908
Locus YDL040C, strain nat1, hits give low values
  normalized growth: 0.991
Locus YDL074C, strain BRE1, hits give low values
  normalized growth: 0.831
Locus YDL101C, strain DUN1, hits give low values
  normalized growth: 0.971
Locus YDL134C, strain PPH21, hits give low values
  normalized growth: 0.968
Locus YDL185W, strain tfp1, hits give low values
  normalized growth: 0.959
Locus YDL192W, strain arf1, hits give low values
  normalized growth: 0.985
Locus YDR001C, strain nth1, hits give low values
  normalized growth: 1.01
Locus YDR069C, strain doa4, hits give low values
  normalized growth: 0.57 (active)
Locus YDR101C, strain arx1, hits give low values
  normalized growth: 0.994
Locus YDR137W, strain rgp1, hits give low values
  normalized growth: 0.981
Locus YDR150W, strain NUM1, hits give low values
  normalized growth: 0.97
Locus YDR159W, strain sac3, hits give low values
  normalized growth: 1.09
Locus YDR162C, strain NBP2, hits give low values
  normalized growth: 0.936
Locus YDR195W, strain ref2
  normalized growth: 1.28 [resistant] (active)
Locus YDR297W, strain sur2, hits give low values
  normalized growth: 1.01
Locus YDR318W, strain mcm21, hits give low values
  normalized growth: 0.952
Locus YDR334W, strain swr1, hits give low values
  normalized growth: 1.01
Locus YDR335W, strain msn5, hits give low values
  normalized growth: 1
Locus YDR388W, hits give low values
  normalized growth: 0.328 (active)
Locus YDR392W, strain spt3, hits give low values
  normalized growth: 0.93
Locus YDR502C, strain sam2, hits give low values
  normalized growth: 0.964
Locus YEL003W, strain gim4, hits give low values
  normalized growth: 0.988
Locus YEL037C, strain rad23, hits give low values
  normalized growth: 0.98
Locus YEL061C, strain CIN8 (second series), hits give low values
  normalized growth: 1
Locus YEL061C, strain CIN8, hits give low values
  normalized growth: 0.987
Locus YER015W, strain faa2, hits give low values
  normalized growth: 0.9 (active)
Locus YER016W, strain bim1, hits give low values
  normalized growth: 1
Locus YER110C, hits give low values
  normalized growth: 0.978
Locus YER111C, strain swi4, hits give low values
  normalized growth: 1.01
Locus YER155C, strain BEM2 (second series), hits give low values
  normalized growth: 0.978
Locus YER155C, strain BEM2, hits give low values
  normalized growth: 0.999
Locus YER167W, strain BCK2, hits give low values
  normalized growth: 0.964
Locus YFR010W, strain ubp6, hits give low values
  normalized growth: 0.559 (active)
Locus YGL078C, strain dbp3, hits give low values
  normalized growth: 0.977
Locus YGL086W, strain mad1, hits give low values
  normalized growth: 0.96
Locus YGL167C, strain pmr1, hits give low values
  normalized growth: 1.01
Locus YGL173C, strain kem1, hits give low values
  normalized growth: 0.971
Locus YGL227W, strain vid30, hits give low values
  normalized growth: 1
Locus YGL240W, strain doc1, hits give low values
  normalized growth: 1.05
Locus YGL248W, strain PDE1, hits give low values
  normalized growth: 0.979
Locus YGL253W, strain hxk2, hits give low values
  normalized growth: 0.868 (active)
Locus YGR078C, strain PAC10, hits give low values
  normalized growth: 0.909
Locus YGR135W, strain pre9, hits give low values
  normalized growth: 0.832 (active)
Locus YGR229C, strain SMI1, hits give low values
  normalized growth: 0.623 (active)
Locus YGR252W, strain gcn5, hits give low values
  normalized growth: 0.679 (active)
Locus YHR013C, strain ard1, hits give low values
  normalized growth: 0.655 (active)
Locus YHR027C, strain rpn1, hits give low values
  normalized growth: 0.944
Locus YHR030C, strain SLT2, hits give low values
  normalized growth: 0.974 and 0.983
Locus YHR079C, strain IRE1 (second series), hits give low values
  normalized growth: 0.99
Locus YHR079C, strain IRE1, hits give low values
  normalized growth: 0.982
Locus YHR094C, strain hxt1, hits give low values
  normalized growth: 0.991
Locus YHR129C, strain ARP1, hits give low values
  normalized growth: 0.974
Locus YHR142W, strain chs7, hits give low values
  normalized growth: 0.802 (active)
Locus YHR200W, strain rpn10, hits give low values
  normalized growth: 0.99
Locus YIL066C, strain RNR3, hits give low values
  normalized growth: 0.948
Locus YIL073C, strain SPO22, hits give low values
  normalized growth: 1.14
Locus YIL125W, strain kgd1, hits give low values
  normalized growth: 0.989
Locus YIR030C, strain dcg1, hits give low values
  normalized growth: 0.978
Locus YJL092W, strain hpr5, hits give low values
  normalized growth: 0.986
Locus YJL095W, strain BCK1 (second series), hits give low values
  normalized growth: 0.901 (active)
Locus YJL095W, strain BCK1, hits give low values
  normalized growth: 0.824 and 0.989
Locus YJL115W, strain asf1, hits give low values
  normalized growth: 1
Locus YJL129C, strain trk1, hits give low values
  normalized growth: 1
Locus YJL134W, strain LCB3, hits give low values
  normalized growth: 0.988
Locus YJL154C, strain vps35, hits give low values
  normalized growth: 0.998
Locus YJL164C, strain tpk1, hits give low values
  normalized growth: 0.922
Locus YJL166W, strain qcr8, hits give low values
  normalized growth: 0.914
Locus YJL168C, strain set2, hits give low values
  normalized growth: 0.991
Locus YJL187C, strain SWE1 (second series), hits give low values
  normalized growth: 0.931
Locus YJL187C, strain SWE1, hits give low values
  normalized growth: 0.978
Locus YJR043C, strain POL32, hits give low values
  normalized growth: 1
Locus YJR066W, strain TOR1, hits give low values
  normalized growth: 0.903

Source: PubChem BioAssay AID1159580 (chemical genetic matrix, 2015)
